RXFP1 antag: antagonists of human relaxin receptor RXFP1; activity change, negative = inhibition, % at 57.5 µM; 350,000 compounds, 0.59% hits; HEK293-RXFP1, relaxin-stimulated cAMP HTRF, 30 min; stronger effect = lower value;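 active means activity change of -60% or lower, but not beyond a set lower limit; inconclusive means change between -60% and -40%, or beyond the set limit; inactive means change above -40%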; further: on the % scale 0 is the no-effect control and ±100 the full control effect
Target sequence (Q9HBX9 whole entry, looked up): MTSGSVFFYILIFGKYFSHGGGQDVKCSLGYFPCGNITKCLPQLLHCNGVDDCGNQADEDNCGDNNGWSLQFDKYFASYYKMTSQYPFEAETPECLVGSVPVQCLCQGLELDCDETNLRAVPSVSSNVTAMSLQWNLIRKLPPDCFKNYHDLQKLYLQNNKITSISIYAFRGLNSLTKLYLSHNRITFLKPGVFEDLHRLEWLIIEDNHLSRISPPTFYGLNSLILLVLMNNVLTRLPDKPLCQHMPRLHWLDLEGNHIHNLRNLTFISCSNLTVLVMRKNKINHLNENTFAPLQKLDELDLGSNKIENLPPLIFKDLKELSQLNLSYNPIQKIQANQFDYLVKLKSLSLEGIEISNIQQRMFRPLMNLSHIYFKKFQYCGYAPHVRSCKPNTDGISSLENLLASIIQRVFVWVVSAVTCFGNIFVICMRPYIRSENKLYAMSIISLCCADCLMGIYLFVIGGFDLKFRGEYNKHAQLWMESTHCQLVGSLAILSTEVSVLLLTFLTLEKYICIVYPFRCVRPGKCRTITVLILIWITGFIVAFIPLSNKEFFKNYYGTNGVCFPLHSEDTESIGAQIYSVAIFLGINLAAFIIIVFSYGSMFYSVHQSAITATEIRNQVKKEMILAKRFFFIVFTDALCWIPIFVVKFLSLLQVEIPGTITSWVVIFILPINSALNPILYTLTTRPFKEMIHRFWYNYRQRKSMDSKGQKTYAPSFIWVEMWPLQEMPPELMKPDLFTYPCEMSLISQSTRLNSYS
NPSR antag: neuropeptide S receptor (human) antagonism, cAMP. CHO-NPSR cells, cAMP TR-FRET, antagonist mode. Potency, µM (series often up to 38.3 µM), inactives show top-dose activity change, negative = inhibition, actives largely listed as inhibitors. AID 1461. Q6W5P4. 220,000 compounds, 1% hits; further: potency means the concentration at half of the fitted maximal effect; on the % scale 0 is the no-effect control and ±100 the full control effect; nearly all actives have a fitted effect of over 50% in size
BRCA1 expr act: increases BRCA1 expression; AID 624202; MCF7-BRCA1-FFLuc reporter, luminescence, 48 h; response scale: scaled: vehicle 0%, 10 µM genistein 100%; 380,000 compounds, 1.1% hits; Potency, µM (top dose mostly 46.1 µM), for inactives: at the highest dose activation, usual class: activators; further: potency means the concentration at half of the fitted maximal effect; nearly all actives have a fitted effect of over 80% in size
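MCF7 cells carrying a BRCA1-firefly luciferase reporter (2000 cells/well, phenol-red free MEM) were attached for 2 h at 37 °C, then given compounds for 48 h. Luminescence was read 15 min after luciferase reagent; activity normalized to genistein (10 microM) and DMSO.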
RXFP1 ag: RXFP1 (human) receptor agonism; 370,000 compounds, 0.3% hits; HEK293T-RXFP1 cAMP TR-FRET, 30 min; response scale: percent of porcine relaxin response, buffer zero; Q9HBX9; AID 2676; Potency, µM (highest dose often 57.5 µM), without a hit: at the highest dose activation, actives largely listed as activators; further: potency means the concentration at half of the fitted maximal effect; on the % scale 0 is the no-effect control and ±100 the full control effect; nearly all actives have a fitted effect of over 60% in size
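cAMP rise read by TR-FRET after 30 min, 37C compound exposure (up to 58 uM) in RXFP1-transfected HEK293 cells with Ro 20174 present. EC50 from Hill-equation fits, with 29 nM porcine relaxin as 100% and buffer as basal.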
IL2 activator: activators of IL-2. IL-2 activation reporter assay, cell-based qHTS; stimulated with anti-CD3/CD4/CD28 beads; in transgenic mouse T cells. AID 652025. activation, % (series mostly up to about 46 µM). 360,000 compounds, 0.065% hits; in the data active means activation above about 50%; inconclusive means mostly about 30% to 49%; further: 0% is about no effect
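Readout: EGFP and DsRed signals by fluorescent plate cytometry. Unstimulated transgenic mouse T cells received compound 60 min before antibody-bead stimulation, then incubated 18 h at 37 degrees C.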
Giardia kill: Giardia lamblia killing; Giardia lamblia trophozoite viability; activity change, % at 7.66 µM, hits read low; 340,000 compounds, 0.15% hits; in the data active means activity change below about -80%; inconclusive means between about -30% and that limit;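 further: parasites exposed to compound for two days anaerobically before the ATP read; on the % scale 0 is the no-effect control and ±100 the full control effect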
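Giardia trophozoites, 100 cells per well, were exposed to compounds for 48 hrs at 37 deg C under anaerobic conditions; viability was then read as ATP content by bioluminescence after 15-30 min at room temperature.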
* hit, by the source's call; ? = inconclusive; . = no result given; [ ] = dose if it differs, or a comment. An excerpt weighted towards active compounds, which were near 1.9% of everything screened. Unless noted, the call rests on the fitted dose curve; in most records, active means well fitted curve in the direction sought with a large enough effect; inconclusive means small, poorly fitted or top-dose-only effect, or another doubt; inactive means no such curve, though single readings can be large; an effect the other way counts as inactive or inconclusive.

SMILES	RXFP1 antag	NPSR antag	BRCA1 expr act	RXFP1 ag	IL2 activator	Giardia kill
Clc1ncc(C#Cc2ccccc2)c2ncncc12	.	.	-61.3%	.	.	12.9
CC(C)Oc1ccc(C(=O)N(Cc2ccc(N(C)C)cc2)Cc2ccco2)cc1	-11.8	.	.	0.7%	.	.
CC(C)SCCCCOc1ccc2ccccc2c1	-5.1	-0.6%[46.1 µM]	8.91µM*	4.1%	0.1	-5.3
Cn1nccc1C(=O)Nc1ccc2c(c1)OCO2	5.9	.	12.6µM*	0.1%	-3.6	-4.1
CC(=O)c1ccccc1S(=O)(=O)N1CCN(c2nc(-c3cccs3)nc3ccccc23)CC1	.	.	-30.2%	.	.	6.4
COc1cccc(OCCSc2nc(N)cc(N)n2)c1	2.2	-2.8%[46.1 µM]	75.2%	1.5%	0.7	-4.4
O=C(NCCc1csc(-c2ccc(F)cc2)n1)c1cccs1	-60.9*	.	.	1.2%	.	.
C=CCn1c(-c2ccc(OC)cc2)nc2ccccc21	-3.6	-23.8%[46.1 µM]	10µM*	-0.4%	1.4	-23.7
CC1CCC(N2CC(=O)N(C3CCCCC3)C(c3ccc(Cl)cc3)C2=O)CC1 (configuration not stated)	-1.0	.	.	1.5%	.	.
CC1=CC2C(C(O)CC3(C)C2CC(C)C32OCOC23COCO3)C2(C)C/C(=C\O)C(=O)C=C12 (configuration not stated)	-75.7*	.	-97.1%	.	-5.6	-10.4
Cc1ccccc1OCCCCn1c(CCNC(=O)C(C)(C)C)nc2ccccc21	-62.8*	.	.	-1.0%	.	.
CC(=O)Nc1ccc(C(=O)NCCc2ccccc2)cc1	21.5	30.6%	12.6µM*	0.7%	-0.2	-4.2
O=C(CN1C(=O)/C(=C/c2ccc(F)cc2)SC1=S)NC1C=CS(=O)(=O)C1 (configuration not stated)	-18.4	.	16.3%	-3.2%	-0.7	1.1
COc1ccc(CC(=O)N2CCc3ccccc32)cc1	0.1	-13.9%[46.1 µM]	8.91µM*	-0.5%	0.8	4.6
CCOc1ccc(NC(=S)NC(=O)c2ccco2)cc1	8.2	2.4%	7.08µM*	-1.2%	-1.0	-8.0
C/C(=N/OCc1ccc(Br)cc1)c1ccccn1	-12.3	-15.6%	3.55µM*	1.2%	-5.4	?
CCOc1ccc(C(C(=O)NCC2CCCO2)N(C(=O)c2snc(C(N)=O)c2N)c2ccccc2F)cc1 (configuration not stated)	?	.	-23.4%	?	-1.2	-8.7
Cc1ccc(NC(=O)Nc2ccc(Cl)cn2)cc1	9.3	5.3%	4.47µM*	-0.8%	2.6	-6.2
Cc1nn(CCC(=O)O)c2nc(-c3cccnc3)cc(C(F)(F)F)c12	-24.4	-25.9%[46.1 µM]	-30.8%	5.2%	-0.4	1.8
O=C(Nc1nc(-c2cccs2)c(C(=O)C(F)(F)F)s1)c1ccco1	1.3	10µM*	-3.0%	25.1µM*	0.2	7.5
COc1cccc(-c2ccc(C#N)c(SCC(=O)NCc3ccco3)n2)c1	-4.5	-36.9%	49.3%	35.5µM*	-0.3	1.4
COc1ccc2c(CC(=O)N3CCc4ccccc43)coc2c1	-6.2	-16.9%[46.1 µM]	3.55µM*	-1.0%	-2.2	-9.8
Cc1ccc2nc3cc([N+](=O)[O-])cc([N+](=O)[O-])c3cc2c1	-5.5	7.94µM*	-80.0%	-2.4%	2.3	-13.7
C(=C\c1ccccc1)/C=N/N1CCN(Cc2ccccc2)CC1	-2.8	-23.1%	11.2µM*	0.4%	2.1	1.6
CC1CCN(c2ccc(NC(=O)c3ccc([N+](=O)[O-])o3)cc2)CC1	-16.5	.	-97.3%	0.4%	-1.7	?
SMILES	RXFP1 antag	NPSR antag	BRCA1 expr act	RXFP1 ag	IL2 activator	Giardia kill
Clc1ccc(OCc2nc(-c3ccncc3)no2)cc1	-31.9	-23.2%[46.1 µM]	11.2µM*	-0.2%	-0.8	10.3
COc1cc2c(cc1OC)C(=O)CC2	6.3	.	.	.	.	.
COc1cccc2c1C(=O)/C(=C\c1ccc(N(C)C)cc1)C2	.	.	-18.0%	.	.	.
O=C(CSc1nnc2ccccn12)Nc1ncc(Cl)cc1Cl	-8.1	-16.4%[46.1 µM]	10µM*	5.4%	-4.5	4.5
COc1ccc(-n2nc(C(=O)NCC(=O)NCCCN3CCOCC3)c3ccccc3c2=O)cc1	31.6	.	1.8%	15.8µM*	0.2	-16.3
CCOC(=O)N1CCN(/[N+]([O-])=N/Oc2ccc([N+](=O)[O-])cc2[N+](=O)[O-])CC1	.	.	.	.	.	-11.9
C=C1C=CS(=O)(=O)N(C(C)C(=O)OC)C1 (configuration not stated)	.	.	.	.	.	13.6
C=CCn1c(-c2ccc(N)cc2)nc2ccccc21	.	2.1%[46.1 µM]	50.4%	3.9%	-3.2	-20.6
O=C(Nc1ncc([N+](=O)[O-])s1)c1ccco1	-8.4	.	20.7%	-1.1%	-4.7	-89.6*
COc1cccc(/C=C2\CCc3ccccc3C2=O)c1	6.1	-12.3%	12.6µM*	4.1%	-1.1	?
O=C(Nc1ccccc1F)NC1CC1	-14.9	17.6%	19.2%	-1.1%	-0.8	4.6
COC(=O)c1ccc(NC(=O)CC2C(=O)N(c3cccc(OC)c3)C(=O)N2Cc2ccco2)cc1 (configuration not stated)	16.8	.	.	1.3%	.	.
O=C(NCCc1c[nH]c2ccccc12)c1cc(Cl)c2c(c1)OCO2	-6.9	.	3.55µM*	-1.3%	0.0	0.1
CC(=O)Nc1cc2nn(-c3ccccc3)nc2cc1Cl	-3.9	-25.7%[46.1 µM]	19.4%	2.9%	1.1	5.5
O=C(CCOc1ccccc1)Nc1ccc(Br)cc1	-12.5	.	7.94µM*	2.5%	-0.8	-15.3
CCOC(=O)c1ccc(NC(=O)c2ccco2)cc1	-4.2	.	7.08µM*	1.6%	0.0	?
COc1ccc(C(CNC(=O)c2oc3ccc(OC)cc3c2C)N2CCCC2)cc1 (configuration not stated)	?	.	-44.2%	-1.1%	-7.3	-9.2
Cc1cc(NC(=O)CSc2nc(-c3ccccc3)c(C#N)c(=O)[nH]2)no1	0.1	7.94µM*	-0.3%	?	0.0	-11.2
Cc1ccc(N2C(=O)/C(=C/c3cccnc3)SC2=S)cc1	-8.4	-4.1%	2.6%	-2.0%	-1.3	-3.4
Cc1cccc(NC(=O)CN2C(=O)S/C(=C\c3ccc(O)c([N+](=O)[O-])c3)C2=O)c1	4.4	-33.7%	0.0%	0.1%	-0.5	?
O=C(NNC(=S)NC(=O)c1ccccc1[N+](=O)[O-])c1ccccc1Cl	-23.1	3.6%	-30.5%	1.2%	1.2	13.3
O=C(NCc1nnnn1-c1ccc(F)cc1)c1ccc([N+](=O)[O-])o1	25.1	.	-53.4%	-1.6%	-0.7	-94.5*
CCC1CCCCN1C(=O)CSc1nnc(-c2cccc(Cl)c2)o1 (configuration not stated)	-17.4	-18.8%[46.1 µM]	10µM*	2.1%	-3.2	-8.5
O=C(Nc1nnc([C@@H]2C[C@H](O)[C@@H](CO)O2)s1)c1cccc2ccccc12	.	.	8.91µM*	.	0.0	.
O/N=C(/CBr)c1ccc2ccccc2c1	.	.	5.2%	.	.	.

Assay outcomes deposited in PubChem BioAssay by National Center for Advancing Translational Sciences (NCATS).
